Assay outcomes: PubChem, National Center for Advancing Translational Sciences (NCATS)
HT1080NT lethal – kills 2HG-producing HT-1080-NT fibrosarcoma cells; 1.6% of 360,000 active; AID 686970; Potency, µM (titrated, usually from 46.1 µM), inactives show at the highest dose activity, negative = less viability, usual class: cytotoxic; HT-1080-NT fibrosarcoma viability, CellTiter-Glo ATP luminescence, 48 h;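 further: NT is the 2HG producing partner of a matched IDH1 knockdown line; 0% = DMSO-treated cells and -100% = media-only wells without cells; nearly all actives have a fitted effect of over 55% in size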
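Luminescent CellTiter-Glo readout after 48 hours of compound exposure at 37 degrees C defined viability of HT-1080-NT cells. Activity was normalized to DMSO wells and cell-free media wells; concentration-response curves were fitted and assigned curve classes.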
KB-V1 cytotox – KB-V1 MDR subline cytotoxicity; KB-V1 MDR cells viability, CellTiter-Glo, 72 h; Potency, µM (highest dose often 46.1 µM), actives largely listed as cytotoxic; 3.4% of 400,000 active; AID 1347076; further: on the % scale 0 is the no-effect control and ±100 the full control effect; nearly all actives have a fitted effect of over 60% in size
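Luminescent ATP read-out (CellTiter-Glo, 10 min) measures survival of drug-selected KB-V1 MDR cells after 72 h, 37 degrees C compound exposure. Medium: phenol-red-free DMEM, 10% FBS. Values from fitted concentration-response curves.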
KB-3-1 tox – kills parental KB-3-1 adenocarcinoma cells | KB-3-1 viability, CellTiter-Glo ATP luminescence, 72 h | Potency, µM (top dose mostly 46.1 µM), usual class: cytotoxic | 1.4% of 400,000 active; further: on the % scale 0 is the no-effect control and ±100 the full control effect; nearly all actives have a fitted effect of over 60% in size
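Here the drug-naive KB-3-1 line serves as comparator for MDR sub-line selectivity; cells received compound titrations, 72 h at 37 °C, then CellTiter-Glo readout.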
MCF10A rereplic – DNA re-replication induction in MCF 10a cells. MCF 10A DNA re-replication, Hoechst nuclear intensity, 48 h. Potency, µM (top dose mostly 46.1 µM), for inactives: at the top dose activity, positive = re-replication, actives largely listed as activators. 2.9% of 350,000 active. AID 624296; further: % of control where 0% means no effect; nearly all actives have a fitted effect of over 50% in size
HT1080 IDH1KD tx – toxicity to HT-1080 IDH1 knockdown cells (counter line) | Potency, µM (titrated, usually from 46.1 µM), for the others: at the highest dose activity, negative = toxicity, actives largely listed as cytotoxic | HT-1080 IDH1 knockdown viability, ATP luminescence, 48 h | 2% of 360,000 active;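 further: 0% = DMSO wells and -100% = cell-free medium wells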
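% activity derives from luminescence (CellTiter-Glo), normalised to DMSO and no-cell wells. HT-1080-IDH1KD cells, 750/well, had 48 h compound exposure at 37 °C.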
SW480 rereplic – DNA re-replication induction in SW480 cells | SW480 DNA re-replication, Hoechst DNA content imaging, 48 h | Potency, µM (titrated, usually from 46.1 µM), inactives show top-dose re-replication activation, hits mostly activators | 1.8% of 340,000 active | AID 624297; further: % of control where 0% means no effect; nearly all actives have a fitted effect of over 55% in size
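Image-based DNA-content assay: after two days of treatment, nuclei were labelled with the DNA dye Hoechst and imaged, and hits were compounds raising the count of nuclei showing high fluorescence intensity.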
* = called active by the depositor; i = inactive; ? = inconclusive; · = no result shown; [ ] = remark or other dose. Compounds with a hit are over-represented: about 8% of the library has one in this group of screens. The call rests on the fitted dose curve; in most records, active means well fitted curve in the direction sought with a large enough effect; inconclusive means small, poorly fitted or top-dose-only effect, or another doubt; inactive means no such curve, though single readings can be large; an effect the other way counts as inactive or inconclusive. Potency means the concentration at half of the fitted maximal effect.

SMILES	HT1080NT lethal	KB-V1 cytotox	KB-3-1 tox	MCF10A rereplic	HT1080 IDH1KD tx	SW480 rereplic
CCCCCCCCC[n+]1cccc2c3ccccc3ccc21	7.3µM*	?	?	?	10µM*	?
CCCn1c(SCC(=O)c2cc(C)n(-c3ccc4c(c3)OCO4)c2C)n[nH]c1=O	-11%	2.9µM*	12µM*	14%	-19%	-3%
CCOC(=O)c1csc(NC(=O)c2cc(OC)c(OC)c(OC)c2)n1	-14%	?	i	?	-20%	0.23µM*
CCCCOc1ncnc2c1[nH]c1ccccc12	-18%	i	?	21%	15µM*	24%
CCOc1ccccc1NC(=O)c1cc(C(=O)c2cc(OC)ccc2O)coc1=N	-3%	12µM*	i	?	1%	-1%
CCn1c(SCC(=O)N2CCN(c3cccc(Cl)c3)CC2)nc2ccccc2c1=O	-5%	9.2µM*	i	?	-11%	-3%
Cc1cc(C(=O)CSc2nnnn2-c2ccccc2)c(C)n1-c1ccc2c(c1)OCO2	-10%	7.3µM*	?	?	-20%	?
CCN(CC)CCNC(=O)c1cc2c(=O)n(C)c3cc(Cl)ccc3c2s1	·	?	i	·	·	·
Fc1ccc(-c2nn(-c3ccc(Cl)cc3)c3c2cnc2ccc(F)cc23)cc1	·	i	i	·	·	·
O=C(O)Cn1c(CCS(=O)(=O)c2ccc(Br)cc2)nc2ccccc21	8%	i	i	-12%	24%	-3%
COc1ccc(/C=C/C(=O)NC(=S)NCc2ccccc2)cc1OC	?	i	i	7%	?	23µM*
Cc1ccc(CN2CCC(c3nc4ccc(Cl)cc4[nH]3)CC2)cc1	?	?	i	10%	-19%[9.24 µM]	2%
CCOC(=O)C1CCCN(C(=O)C2COc3ccccc3O2)C1 (configuration not stated)	4%	i	i	12%	3%	?
CCOc1ccccc1NC(=O)c1cccc(NC(=O)c2ccco2)c1	?	?	2.6µM*	6.5µM*	2.3µM*	7.3µM*
Cc1c(C)n(Cc2ccc(Cl)cc2)c2ccc(C(=O)NCCN3CCOCC3)cc12	?	i	?	12µM*	?	?
CCN(CC)c1ccc(C(=C2C=CC(=[N+](CC)CC)C=C2)c2ccccc2)cc1	2.6µM*	?	0.026µM*	?	1µM*	?
Cc1ccc(S(=O)(=O)CCC(=O)NCCc2ccccc2)cc1	-2%	i	i	5%	-5%	-6%
Oc1ccccc1-c1nc(N2CCCC2)c2ccccc2n1	12%	i	i	2%	13%	-4%
Cc1cc(C(=O)CSc2nncs2)c(C)n1-c1ccc2c(c1)OCO2	?	16µM*	i	-14%	-7%	-3%
Cc1ccc2nc(-c3ccc(NC(=O)CN4C(=O)c5ccccc5C4=O)cc3)sc2c1	2%	?	i	16µM*	18%	21µM*
O=S1(=O)CCOCCCN1Cc1ccc(F)cc1	·	i	i	·	·	·
CC(C)(C)c1ccc(OCC(=O)Nc2ccc(C(=O)Nc3ccccc3C(=O)O)cc2)cc1	-8%	?	i	18µM*	0%	1%
C=CCOc1ccc(C[C@H](N)C(=O)NC[C@H]2O[C@@H](n3cnc4c(N)ncnc43)[C@H](O)[C@@H]2O)cc1	-1%	i	i	-1%	4%	13%
